In PubChem BioAssay AID2358 (The Scripps Research Institute Molecular Screening Center, 2010):
The campaign covered roughly 1,900 compounds. About 1,000 (53%) were called active.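 How the source made its calls: active means mean PP1 inhibition above a set limit taken from the earlier primary screen (cut at about 15% in these data); inactive means the rest.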 So high a share suggests a set chosen from earlier hits. A selection follows.

Each compound was assayed against Serine/threonine-protein phosphatase PP1-alpha catalytic subunit (Homo sapiens) (UniProt P62136) (assay: inhibition of human PP1-alpha enzyme activity – biochemical, fluorescence, OMFP substrate, triplicate, confirmation (AID 2358)). Conditions: purified PP1alpha, at 6.7 µM, hits give high values.
Serine/threonine-protein phosphatase PP1-alpha catalytic subunit (Homo sapiens), sequence (P62136 whole entry, looked up): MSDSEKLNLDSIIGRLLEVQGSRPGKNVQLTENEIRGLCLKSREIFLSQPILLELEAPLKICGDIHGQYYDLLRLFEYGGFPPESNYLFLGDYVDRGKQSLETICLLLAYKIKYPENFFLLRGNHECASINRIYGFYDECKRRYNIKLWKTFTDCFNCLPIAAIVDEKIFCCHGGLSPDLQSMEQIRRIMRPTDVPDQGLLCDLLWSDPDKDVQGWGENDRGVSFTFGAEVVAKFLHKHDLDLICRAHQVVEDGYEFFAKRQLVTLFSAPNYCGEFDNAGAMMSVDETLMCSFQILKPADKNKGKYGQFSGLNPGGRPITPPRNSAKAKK

Structure (SMILES)	inhibition
O=C1C(=O)N(CC2COc3ccccc3O2)c2ccccc21 (stereo unspecified)	1.9% (inactive)
N#Cc1c(-c2ccccc2)nc(SCc2cccc(C(F)(F)F)c2)[nH]c1=O	14.1% (inactive)
O=[N+]([O-])/C=C/c1ccc2c(ccn2Cc2ccccc2)c1	13.8% (inactive)
O=C(CSc1nnc(C2CC2)n1Cc1ccccc1)Nc1cccnc1Cl	-0.54% (inactive)
N=c1n(Cc2ccc(Cl)cc2)c2ccccc2n1CC(O)c1ccco1 (stereo unspecified)	-2.68% (inactive)
CC(C)(C)Nc1nc(-c2ccccn2)nc2ccccc12	7.11% (inactive)
COc1ccc(-c2nn(-c3ccccc3)cc2/C=C\C(=O)Nc2ccc(C(=O)O)cc2)cc1	11% (inactive)
Cc1ccc(CSCC2Nc3ccc(C(=O)N4CCN(c5ccc(F)cc5)CC4)cc3NC2=O)cc1 (stereo unspecified)	22.6% (active)
COC(=O)Cc1cc(=O)n(-c2nc3ccccc3s2)[nH]1	0.62% (inactive)
CCCOc1ccc(C2C(C(=O)c3ccc(C)o3)=C(O)C(=O)N2CCCn2ccnc2)cc1 (stereo unspecified)	37.2% (active)
Oc1c(Cl)cc(Cl)c(Cl)c1Cc1c(O)c(Cl)cc(Cl)c1Cl	22.2% (active)
Cc1ccc(C)c(Cn2nnc3c(=O)[nH]c(C(=O)Nc4ccc(F)cc4)nc32)c1	20.8% (active)
CCOc1ccc(/C=C/C(=O)OCC(=O)c2ccccc2OC)cc1OC	0.75% (inactive)
O=C1c2cccc(OCC(=O)N3N=C(c4cccs4)CC3c3ccc(F)cc3)c2CCN1Cc1ccccc1 (stereo unspecified)	13.1% (inactive)
Clc1ccc(-n2nnnc2-c2cnc(-c3ccccn3)nc2-c2cccs2)cc1	64.5% (active)
Nc1ccc2nc3c(=O)[nH]c(=S)[nH]c3nc2c1	34% (active)
O=C(/C=C/c1ccc(F)cc1)NC(=S)NNC(=O)c1cccnc1	14.7% (inactive)
C#CCOCCOCCOCCNc1nc(N2CCN(C(=O)CCCCCCCCCCNC(=O)[C@H]([C@@H](C)CC)n3cc(CCCCN=C(N)N)nn3)CC2)nc(N2CCN(C(=O)CCCCCCCCCCNC(=O)[C@H](CO)n3cc(CCCSC)nn3)CC2)n1	42.5% (active)
CCCCCCCCCCOC(=O)Cn1c(COc2cccc(OC)c2)[n+](C)c2ccccc21	8.62% (inactive)
Cc1cccc(OCC(O)Cn2c(=N)n(CCN3CCOCC3)c3ccccc32)c1 (stereo unspecified)	-3.3% (inactive)
Cc1ccc(NS(=O)(=O)c2ccc(N/N=C/c3ccccc3OCC(=O)O)c([N+](=O)[O-])c2)c(C)c1	16% (active)
Clc1ccc2c(c1)C1=C(C(c3ccncc3)O2)C(c2ccc(Br)cc2)n2ncnc2N1 (stereo unspecified)	18.4% (active)

Structure (SMILES)	inhibition
COc1ccc(NC(=O)C2C3CCC(O3)C2C(=O)O)cc1OC (stereo unspecified)	18.6% (active)
COc1ccc(-c2nn(-c3ccccc3)cc2/C=C2/SC(=S)N(CCCC(=O)O)C2=O)c(C)c1	29.4% (active)
O=C(COC(=O)c1ccc(Oc2ccccc2)cc1)Nc1nnc(-c2ccccc2)o1	16.8% (active)
C#CCOCCOCCOCCNc1nc(N2CCN(C(=O)CCCCCCCCCCNC(=O)[C@H](CCCCN)n3cc(C)nn3)CC2)nc(N2CCN(C(=O)CCCCCCCCCCNC(=O)[C@H](CO)n3cc(CCCSC)nn3)CC2)n1	41.8% (active)
Cc1ccc(-c2cc(C(=O)Nc3nn[nH]n3)c3ccccc3n2)c(C)c1	0.22% (inactive)
O=C(Nc1cccc(-c2nc3ccccc3[nH]2)c1)c1ccc(C(=O)Nc2cccc(-c3nc4ccccc4[nH]3)c2)cc1	2.51% (inactive)
CCNS(=O)(=O)c1ccc(NC(=O)Nc2cccc(C(F)(F)F)c2)cc1	4.33% (inactive)
Cc1ccc(Cn2nnc3c(=O)[nH]c(C4CCN(S(=O)(=O)/C=C/c5ccccc5)CC4)nc32)cc1	20.5% (active)
COc1ccc(C2C(C(C)=O)=C(O)C(=O)N2CCc2c[nH]c3ccccc23)cc1 (stereo unspecified)	11.8% (inactive)
CC(=O)c1ccc(N2CCN(S(=O)(=O)c3ccc4c(c3)CC(=O)N4C)CC2)cc1	7.42% (inactive)
Cc1ccc(NC(=O)COc2ccc(/C=C3/NC(=O)NC3=O)cc2)cc1	16.6% (active)
Cc1nc(/N=C(\N)NC(=O)NC2CCCCC2)nc2ccccc12	26.9% (active)
Cc1ccccc1S(=O)(=O)N1[C@@H](c2cccc(Cl)c2)C(C(=O)O)=CC[C@H]1c1ccc(Cl)cc1	15.6% (active)
Cc1nc2c(C(=O)NCc3ccc4c(c3)OCO4)c[nH]n2c(=O)c1Cc1ccccc1F	32.2% (active)
C#CCOCCOCCOCCNc1nc(N2CCN(C(=O)CCCCCCCCCCNC(=O)Cn3cc(CCCCCN)nn3)CC2)nc(N2CCN(C(=O)CCCCCCCCCCNC(=O)[C@H](CO)n3cc(CCCSC)nn3)CC2)n1	50.9% (active)
CN1CCN(CCCNC(=O)c2ccc(/C=C3\Oc4ccccc4N(Cc4ccc(Cl)cc4)C3=O)cc2)CC1	6.35% (inactive)
Cc1ccc2nc(N3C(=O)C(O)=C(C(=O)c4ccco4)C3c3cccc(O)c3)sc2c1 (stereo unspecified)	20.8% (active)
CSc1ccc(/C=N\NC(=O)COc2ccc(Cl)cc2Br)cc1	-1.13% (inactive)
C/C(CC(O)(/C=N/O)c1ccccc1)=N\O (stereo unspecified)	-3.06% (inactive)
Oc1c(C(c2ccccn2)N2CCOCC2)ccc2cccnc12 (stereo unspecified)	69.3% (active)
Cc1ccc(S(=O)(=O)N2[C@@H](c3cccc(Cl)c3)C(C(=O)O)=CC[C@H]2c2ccc(Cl)c(Cl)c2)cc1	18.2% (active)
Cc1cc(Nc2ccccc2)n(C(=O)c2ccc(N)cc2)n1	2.75% (inactive)

Structure (SMILES)	inhibition
Cc1ccc2cc(CCNC(=O)c3c(-c4ccccc4Cl)noc3C)c(=O)[nH]c2c1	-1.41% (inactive)
COc1cnc(-c2ccccn2)nc1Oc1ccc(C(C)(C)C)cc1	32.3% (active)
COc1ccccc1NC(=O)CSc1nc2sc3c(c2c(=O)n1-c1ccccc1)CCN(C)C3	10.6% (inactive)
O=C1C2N=NN(CC(=O)N3N=C(c4cccc5ccccc45)CC3c3ccccc3)C2C(=O)N1c1ccccc1 (stereo unspecified)	24.2% (active)
O=C(N/N=C/c1cc([N+](=O)[O-])ccc1O)/C(=C\c1cccs1)NC(=O)c1ccccc1	30.9% (active)
Cc1ccc(OCC(=O)Nc2ccc(-c3nnc(-c4ccco4)o3)cc2)cc1	25.6% (active)
Cc1ccc(-c2nn(-c3ccccc3)cc2/C=C2\SC(=S)N(CCCCCC(=O)O)C2=O)o1	19.6% (active)
Oc1ccc(C2Nc3cccc4cccc(c34)N2)cc1	0.4% (inactive)
COc1cc(C2C(C(=O)c3ccc(C)o3)=C(O)C(=O)N2CCc2ccccc2)ccc1O (stereo unspecified)	27.1% (active)
CCOc1ccc(NC(=O)c2ccc(NC(=O)COC(=O)c3ccc(NC(=O)CC#N)cc3)cc2)cc1	47.8% (active)
C=C1c2c(Cl)ccc(O)c2C(O)=C2C(=O)[C@]3(O)C(O)=C(C(N)=O)C(=O)[C@@H](N(C)C)[C@@H]3[C@@H](O)C12 (stereo partly specified)	7.26% (inactive)
CCCCCCCCCCOC(=O)Cn1c(COc2ccc(C)cc2)[n+](C)c2ccccc21	12.8% (inactive)
CC1CCCCN1S(=O)(=O)c1ccc(C(=O)Nc2nnc(-c3cccs3)o2)cc1 (stereo unspecified)	23.2% (active)
OCCNc1nc(Nc2ccc(Cl)c(Cl)c2)nc2ccccc12	-0.84% (inactive)
C=CCn1c(=S)[nH]c2scc(-c3ccco3)c2c1=O	7.08% (inactive)
Cc1ccc(N2C(=O)C3N=NN(CC(=O)N4N=C(c5cccc6ccccc56)CC4c4ccccc4)C3C2=O)cc1 (stereo unspecified)	12.9% (inactive)
O=C(Nc1ccc(S(=O)(=O)Nc2nccs2)cc1)c1cc(-c2ccncc2)nc2ccccc12	12.1% (inactive)
CN(C(=O)COC(=O)c1cc(-c2ccco2)nc2ccccc12)C1CCS(=O)(=O)C1 (stereo unspecified)	20.3% (active)
Cc1ccc(Nc2nc(CSc3nnnn3-c3ccccc3)cc(=O)[nH]2)cc1	26% (active)
COc1ccccc1/C=N\Nc1cc(C)nc(-n2nc(C)cc2C)n1	44.3% (active)
CN(C(=O)CN(CCO)CC(=O)N(C)C(C)(C)Cc1ccccc1)C(C)(C)Cc1ccccc1	-9.33% (inactive)
C/C(=N\c1nc2ccccc2n1C)c1cc(Cl)ccc1O	-7.49% (inactive)
